# RE007 growth inh: less growth of the S. pombe RE007 Vpr strain; 360,000 tested, 0.21% active; S. pombe RE007 Vpr strain, BacTiter-Glo ATP luminescence, 24 h; Potency, µM (highest dose often 92.2 µM), for the others: top-dose activity change, negative = less growth, most hits filed as inhibitors; AID 651644; active means well fitted falling curve with a large enough effect; inconclusive means small, poorly fitted or top-dose-only effect; inactive means no such curve, though single readings can be large or run the other way; further: nearly all actives have a fitted effect of over 50% in size
#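 Fission yeast RE007 carrying one integrated HIV-1 vpr copy, seeded at OD 0.01 in PMG+AL medium with 23 nL pinned compound. Grown 24 h at 30 degrees; viability read by BacTiter-Glo luminescence after 5 min.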
# AMA1-RON2 inh: disrupts binding of P. falciparum AMA1 to RON2 | AID 720542 | Potency, µM (top dose mostly 58.2 µM), for the others: top-dose activity change, negative = inhibition, actives largely listed as inhibitors | AlphaScreen AMA1-biotinylated RON2 peptide binding | 360,000 tested, 0.2% active;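 further: 0% = vehicle wells and -100% = peptide control; nearly all actives have a fitted effect of over 45% in size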
#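 AMA1 (3D7) with his tag at 25 nM final met compounds first, then biotinylated RON2 peptide at 25 nM; detection used donor plus acceptor beads, 10 µg/mL apiece, read by AlphaScreen after 30 min at room temperature.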
# Sm TGR block: inhibitors of Schistosoma mansoni thioredoxin glutathione reductase; Q962Y6; purified TGR, DTNB reduction, TNB absorbance 405 nm; Potency, µM (highest dose often 114 µM), for the others: top-dose activity change, negative = inhibition, hits mostly inhibitors; 360,000 tested, 3% active; AID 485364; further: nearly all actives have a fitted effect of over 60% in size
#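 First, TGR (20 nM dispensed) and NADPH were mixed with compound. Second, a 15 min room-temperature incubation followed. Third, further NADPH and then DTNB were added to start the reaction. Finally, TNB absorbance was monitored kinetically.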
# LmPK inhibitor: inhibitors of Leishmania mexicana pyruvate kinase | Q27686 | purified LmPK, Kinase-Glo ATP luminescence, 1 h | Potency, µM (titrated, usually from 57.5 µM), without a hit: at the highest dose activity change, negative = inhibition, usual class: inhibitors | 290,000 tested, 0.37% active | AID 1721
# Target sequence (Q27686 whole entry, looked up): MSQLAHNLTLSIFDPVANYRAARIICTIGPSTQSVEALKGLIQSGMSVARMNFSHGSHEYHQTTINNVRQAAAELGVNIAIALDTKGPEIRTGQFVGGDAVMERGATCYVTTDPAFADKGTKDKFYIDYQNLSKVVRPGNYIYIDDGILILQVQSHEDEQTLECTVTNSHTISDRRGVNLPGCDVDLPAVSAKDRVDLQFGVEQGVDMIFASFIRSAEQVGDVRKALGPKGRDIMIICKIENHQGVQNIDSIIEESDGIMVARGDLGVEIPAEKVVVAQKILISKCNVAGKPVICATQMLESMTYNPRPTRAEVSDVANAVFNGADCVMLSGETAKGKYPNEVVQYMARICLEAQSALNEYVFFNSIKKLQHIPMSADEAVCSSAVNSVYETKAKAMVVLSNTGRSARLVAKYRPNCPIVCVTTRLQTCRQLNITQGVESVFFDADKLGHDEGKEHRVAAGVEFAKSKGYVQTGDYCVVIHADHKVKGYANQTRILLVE
#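 0.1 nM LmPK, 0.5 mM PEP, 0.1 mM ADP; 50 mM imidazole pH 7.2, 7 mM MgCl2, 50 mM KCl; 1 h RT. Kinase-Glo luminescence readout, normalized to no-enzyme (full inhibition) and uninhibited wells.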
# TbPYK inhibitor: blocks Trypanosoma brucei pyruvate kinase. Q57TT1. TbPYK enzyme, Kinase-Glo Plus ATP luminescence, 45 min. Potency, µM (titrated, usually from 76.8 µM), inactives show at the top dose activity, negative = inhibition, actives largely listed as inhibitors. 410,000 tested, 0.12% active. AID 624173; further: nearly all actives have a fitted effect of over 50% in size
#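 Activity of T. brucei pyruvate kinase was followed by Kinase-Glo Plus luminescence after the enzyme reacted 45 min at room temperature with 130 uM ADP (final) and substrate. Test compounds were added before ADP at multiple concentrations.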
# * marks the source's active call; other numbers are inactive results; ? = inconclusive; · = not tested or not shown; [ ] = dose if it differs, or a comment. Sampled rows, rich in hits. Any-hit rate of the full collection: about 3.2%. Unless noted, the call rests on the fitted dose curve; in most records, active means well fitted curve in the direction sought with a large enough effect; inconclusive means small, poorly fitted or top-dose-only effect, or another doubt; inactive means no such curve, though single readings can be large; an effect the other way counts as inactive or inconclusive. Unless noted, on the % scale 0 is the no-effect control and ±100 the full control effect; potency means the concentration at half of the fitted maximal effect.
SMILES,RE007 growth inh,AMA1-RON2 inh,Sm TGR block,LmPK inhibitor,TbPYK inhibitor
CCOc1ccc(NC(=O)/C=C\C(=O)N(c2ccc(C(C)C)cc2)C(C(=O)NCc2ccco2)c2ccc(F)cc2)cc1 (stereo not drawn),·,·,56µM*,·,6%
Cc1cccc(-n2c3nc(=O)[nH]c(=O)c-3cc3ccc(Cl)cc32)c1C,·,·,-4%,·,-2%
COc1cccc(-c2nc(-c3ccccn3)no2)c1,?,0%,8%,13µM*,?
Cc1ccc(C(=O)Nc2ccc3c(c2)OCO3)o1,?,1%,-10%,18µM*,?
Cc1cccc(-n2ncc3c(Nc4ccc(Oc5ccc(Cl)cc5)cc4)ncnc32)c1,·,·,16%,·,-1%
Cc1cc(Br)ccc1SCC(=O)OCC(=O)NCc1ccco1,2%,?,25µM*,10%,-8%
COc1ccccc1NS(=O)(=O)c1cc(C(=O)N2CCN(C/C=C/c3ccccc3)CC2)ccc1C,3%,8%,35µM*,-8%,3%
Cc1sc2nc(-c3cccs3)nc(N3CCCN(C)CC3)c2c1C,·,·,45µM*,2%,·
COC(=O)C1=C(C)N(CCc2ccc(OC)c(OC)c2)C(=O)/C1=C\N(C)C,-20%,0%,7.9µM*,4%,-18%
Cc1ccc(/C=C/C(=O)NCc2cccs2)o1,-11%,-12%,2.8µM*,-3%,?
Clc1ccc(C(c2nnnn2C2CCCC2)N2CCN(Cc3ccncc3)CC2)cc1 (stereo not drawn),18%,-11%,0%,3%,2%
CCN(CC)CCCN1C(=O)C(O)=C(C(=O)c2ccc(C)o2)C1c1cccs1 (stereo not drawn),·,·,45µM*,2%,·
O=C(NCCCN1CCOCC1)C1CCC(=O)N1CCc1ccccc1 (stereo not drawn),-7%,5%,89µM*,5%,1%
CCc1ccc(-c2nc(CS(=O)CC(=O)O)c(C)o2)cc1 (stereo not drawn),-4%,-18%,0.35µM*,-3%,-10%
S=c1[nH]nc(CCc2nc3ccccc3[nH]2)n1-c1ccccc1,1%,52%,-10%[57.1 µM],-12%,?
C=CCN1C(=O)/C(=c2\sc3nc(=O)c(Cc4ccccc4)nn3c2=O)c2ccccc21,-20%,-16%,1.4µM*,-27%,?
Cc1cc2cc(CN(Cc3ccco3)S(=O)(=O)c3c(C)ccc4nsnc34)c(=O)[nH]c2cc1C,-5%,-7%,45µM*,0%,-3%
Oc1c(C(Nc2ccccn2)c2ccccc2F)ccc2cccnc12 (stereo not drawn),·,·,2µM*,·,52%
Cc1ccc(S(=O)(=O)c2nnn3c2nc(NCc2ccc4c(c2)OCO4)c2sccc23)cc1C,·,·,0%,·,-8%
Cc1ccccc1-c1nc(CS(=O)(=O)CC(=O)NCCCN2CCOCC2)c(C)o1,-7%,-2%,?,1%,-1%
COc1ccccc1CNc1cc(C)nc2nc(-c3ccc(C)cc3)nn12,·,·,2%,·,4%
COc1ccc(OC)c(S(=O)(=O)NCCc2csc3nc(-c4ccccc4)nn23)c1,·,·,0%,·,6%
CC(=O)Nc1ccc(C(=O)CSc2nnc3cc(C)c4ccccc4n23)cc1,·,·,0%,·,1%
CCc1ccc(Cn2c(CNS(=O)(=O)c3ccc(Cl)s3)nc3cccnc32)cc1,·,·,12%,·,-3%
COC(=O)c1ccc(-c2noc(CN(C)CCC3CCCCO3)n2)cc1 (stereo not drawn),-3%,-9%,0.1µM*,-24%,3%
O=C(Nc1ccc2c(c1)OCO2)Nc1ccccc1F,-21%,-15%,0%,?,-26%
CCC1OC23CCCCC2C(C#N)(C(=N)O3)C1(C#N)C#N (stereo not drawn),23%,2%,?,0%,-8%
CN(C)c1ccc(N=Nc2ccccc2C(=O)OCC(=O)Nc2ccccc2C(F)(F)F)cc1,-7%,14µM*,-15%,-4%,4%
CC(=O)N(C1=C(N)C(=O)c2ccccc2C1=O)C(C)C,-25%,-15%,7.1µM*,-20%,-18%
O=C(NC(=S)Nc1cccnc1)c1cccc(Br)c1,-3%,78%,16µM*,-4%,8%

# Compound activity as filed in PubChem.
